Screening results from PubChem BioAssay.
In the library only some 1.7% were active in any assay of this set; here they are far more common.
ZTA counter: blocks Epstein-Barr virus ZTA, an EBNA-1 counter-screen. P03206. ZTA-DNA binding, fluorescence polarization. inhibition, % at 11 µM. 320,000 tested, 0.15% active. AID 2234; in the data active = inhibition above about 33%
LYPLA1 inh: LYPLA1 inhibitors, primary screen, counter-screen for PME1 inhibitor project, biochemical, fluorescence polarization, FP-Rh probe ABPP; Acyl-protein thioesterase 1 (Homo sapiens), O75608; 320,000 tested, 0.16% active; inhibition, % at 5.9 µM; recombinant LYPLA1;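 active = inhibition above the mean of all tested compounds plus 3 SD, set per campaign, cut at about 14% in these data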;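 note: inhibitors block serine hydrolase probe labeling of LYPLA1 so polarization falls; 0% = enzyme with DMSO and 100% = wells lacking LYPLA1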
Target sequence (O75608 whole entry, looked up): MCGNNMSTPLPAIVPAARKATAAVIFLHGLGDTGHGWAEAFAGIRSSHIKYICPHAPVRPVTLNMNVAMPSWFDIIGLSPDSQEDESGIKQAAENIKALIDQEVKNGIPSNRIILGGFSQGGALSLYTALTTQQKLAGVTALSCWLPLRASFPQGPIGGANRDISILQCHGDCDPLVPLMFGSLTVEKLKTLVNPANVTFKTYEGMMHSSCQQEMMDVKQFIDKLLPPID
EBNA-1 inhibitor: EBNA-1 DNA-binding inhibitors, primary screen, biochemical, fluorescence polarization; AID 1950, 2009; 300,000 tested, 0.34% active; inhibition, % at 14.8 µM; in the data active = inhibition above about 28%
LYPLA2 counter: LYPLA2 inhibitors, primary screen, counter-screen for PME1 inhibitor project, biochemical, fluorescence polarization, FP-Rh probe ABPP | AID 2177, 2009 | 320,000 tested, 0.38% active | inhibition, % at 5.9 µM | recombinant LYPLA2 | Acyl-protein thioesterase 2 (Homo sapiens), O95372;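 active = inhibition above the screen-wide mean plus 3 SD, limit set per campaign, cut at about 26% in these data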;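 note: 0% = LYPLA2 with DMSO and 100% = wells lacking LYPLA2 enzyme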
Target sequence (O95372 whole entry, looked up): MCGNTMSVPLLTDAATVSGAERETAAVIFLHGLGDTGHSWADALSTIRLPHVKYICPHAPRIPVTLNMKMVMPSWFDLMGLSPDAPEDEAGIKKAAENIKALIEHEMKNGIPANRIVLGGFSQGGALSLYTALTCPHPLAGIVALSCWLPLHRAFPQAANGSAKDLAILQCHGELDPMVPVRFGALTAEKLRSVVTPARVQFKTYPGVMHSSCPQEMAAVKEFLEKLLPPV
GSTO1 counter: inhibitors of recombinant GSTO1, primary screen, counter-screen for RBBP9 inhibitor project, biochemical, fluorescence polarization; Glutathione S-transferase omega-1 (Homo sapiens), P78417; AID 1974, 2009; 300,000 tested, 1.1% active; activity-based probe fluorescence polarization; inhibition, % at 5.96 µM;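 active = inhibition above the campaign mean inhibition plus 3 SD, cut at about 35% in these data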;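 note: 0% = GSTO1-1 with DMSO and 100% = wells lacking GSTO1-1 enzyme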
PAD4 FP inh: human PAD4 inhibitors, primary screen, biochemical, fluorescence polarization, 1536-well format; recombinant PAD4, RCA probe fluorescence polarization; Protein-arginine deiminase type-4 (Homo sapiens), Q9UM07; inhibition, % at 6.36 µM; 330,000 tested, 0.41% active;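 active = percent inhibition above a cutoff equal to the mean of all tested compounds plus 3 SD, cut at about 15% in these data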;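 note: 0% = PAD4 with RCA probe and DMSO and 100% = probe without PAD4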
GSTO1 confirm: GSTO1 inhibitor hit confirmation, counter-screen for RBBP9 inhibitor project, biochemical, fluorescence polarization, triplicate | shares compounds with GSTO1 counter | recombinant GSTO1, probe fluorescence polarization | inhibition, % at 5.96 µM | 2,400 tested, 54% active;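 active = inhibition above the primary screen's cutoff, its mean inhibition plus 3 SD, cut at about 35% in these data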;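 note: loss of polarization as inhibitors block binding of rhodamine sulfonate ester activity probe; 0% = GSTO1 with DMSO and 100% = wells lacking GSTO1 enzyme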
GSTO1 recomb ABPP: inhibitors of purified human GSTO1, late-stage follow-up, biochemical, gel ABPP, SE-Rh probe, percent inhibition | 130 tested, 30% active | inhibition, % at 1 µM | AID 463110, 2010 | recombinant GSTO1, gel ABPP SE-Rh probe fluorescence | shares compounds with GSTO1 counter;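 active = inhibition of the enzyme GSTO1 above about 75%, limit read from the data; inactive = inhibition below that limit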
Starred values were filed as active, the others as inactive; x = no result given.

SMILES | ZTA counter | LYPLA1 inh | EBNA-1 inhibitor | LYPLA2 counter | GSTO1 counter | PAD4 FP inh | GSTO1 confirm | others
COc1ccc(-c2[nH]nc3c2C(c2ccsc2)C(C#N)=C(N)O3)cc1 (stereo not drawn) | 3 | -7 | 6 | 7 | 25 | -13 | x
O=C(CNC(=O)c1ccc(Cl)cc1Cl)OCc1nnc(-c2ccccc2)o1 | 11 | -1 | 2 | -2 | 2 | -3 | x
COc1cccc2c(=O)c3cccc(N)c3[nH]c12 | -12 | -7 | -2 | -8 | 67* | -6 | 14
CCOc1ccc(C(=O)N2CCN(c3cnn(-c4ccccc4)c(=O)c3Cl)CC2)cc1 | 3 | 2 | -2 | 5 | 2 | -2 | x
COc1ccc(CC(=O)Nc2ccc(OC)nc2)cc1 | -9 | -1 | -5 | -4 | 9 | 0 | x
Oc1ccccc1NCC(O)Cn1ccc2ccccc21 (stereo not drawn) | -33 | -7 | -2 | 7 | 66* | -6 | 7
O=C(CN1CCN(c2cccc(Cl)c2)CC1)N1CCCC1 | 6 | 0 | 5 | -4 | -1 | -2 | x
C=CCN([C@@H](CC(C)C)C(=O)OC)S(=O)(=O)N(CC=C)[C@@H](CC(C)C)C(=O)OC | 8 | 1 | x | 0 | x | 1 | x
C#CCOCCOCCOCCNc1nc(N2CCN(C(=O)Cn3cc(CCCCN)nn3)CC2)nc(N2CCN(C(=O)Cn3cc(CCCCN)nn3)CC2)n1 | -18 | -1 | -11 | -3 | 3 | -1 | x
COCc1cc(C)nc(Oc2ccccc2)c1C#N | 2 | 0 | -1 | 10 | 4 | 4 | x
C=CCn1c(NC(=O)c2ccc(Br)o2)c(S(=O)(=O)c2ccccc2)c2nc3ccccc3nc21 | 6 | 0 | 9 | 3 | 65* | 20* | 7
COc1cc(/C=N/NS(=O)(=O)c2ccc(C(C)(C)C)cc2)cc([N+](=O)[O-])c1O | 7 | -1 | -16 | 1 | 50* | -1 | 64*
COc1ccc(N(CC(=O)N2CCC(C(N)=O)CC2)S(=O)(=O)c2ccccc2)cc1 | -9 | 0 | 2 | 0 | 1 | 4 | x
COc1ccc(C(=O)N/N=C/c2ccc3cccc(O)c3n2)cc1 | -17 | -10 | -7 | -12 | 41* | -26 | 6
O=C1CC(=O)N(Cc2cccs2)C(=O)N1 | -2 | -2 | 6 | -1 | 24 | -3 | x
NC(=O)C1(C(N)=O)OC1c1ccc(Cl)c(Cl)c1 (stereo not drawn) | -6 | 0 | 2 | -1 | 66* | -2 | 77* | GSTO1 recomb ABPP=30
O=S(=O)(c1ccc2ccccc2c1)N(CC1CO1)c1ccccc1 (stereo not drawn) | -1 | -5 | -2 | -2 | 70* | 3 | 92* | GSTO1 recomb ABPP=26
Cc1[nH]n(-c2ccccc2)c(=O)c1N=Nc1c(O)cc(S(=O)(=O)N(C)C)c2ccccc12 | -16 | -1 | 3 | 6 | 47* | -8 | 71*
O=C(Nc1nc(-c2ccco2)c(-c2ccco2)s1)c1cnccn1 | 17 | -3 | 11 | -4 | 45* | -10 | 10
N#CC(=C=[N-])c1nc2ccccc2nc1-[n+]1ccccc1 | -10 | 1 | -2 | 6 | 64* | -4 | 37*
Cc1cc(C)c2sc(NC(=O)c3ccc(N4C(=O)CCC4=O)cc3)nc2c1 | 20 | -13 | -1 | -4 | -19 | -1 | x
O=C(O)c1cccc(NC2=C(N3CCOCC3)C(=O)c3ccccc3C2=O)c1 | -1 | 2 | -8 | 1 | 47* | 10 | 17
c1ccc2[nH]c(CCCc3nc4ccccc4[nH]3)nc2c1 | -15 | 0 | -4 | -1 | 8 | 0 | x
COc1ccc(NC2=NCC(=O)N2Cc2cccs2)cc1 | -7 | 2 | 5 | 14 | 3 | 0 | x
